# Measured values published in article PMC7862700, “An all-to-all approach to the identification of sequence-specific readers for epigenetic DNA modifications on cytosine”.
# What was measured:
# Assay in all cases: DAPPL (digital affinity profiling via proximity ligation, sequencing); 10 mM Tris-HCl pH 7.5, 50 mM NaCl, 1 mM DTT, 4% glycerol, room temperature, 30 min; GST-TFs on glutathione beads, 16-mer random dsDNA library, 0.1% formaldehyde crosslink after washing; high values mean tight binding
# [1] = target: T1, FLI1 (Homo sapiens, UniProt Q01543 1-452); conditions: protein: recombinant; tags: N-terminal GST; dsDNA, one strand shown
# T1 sequence: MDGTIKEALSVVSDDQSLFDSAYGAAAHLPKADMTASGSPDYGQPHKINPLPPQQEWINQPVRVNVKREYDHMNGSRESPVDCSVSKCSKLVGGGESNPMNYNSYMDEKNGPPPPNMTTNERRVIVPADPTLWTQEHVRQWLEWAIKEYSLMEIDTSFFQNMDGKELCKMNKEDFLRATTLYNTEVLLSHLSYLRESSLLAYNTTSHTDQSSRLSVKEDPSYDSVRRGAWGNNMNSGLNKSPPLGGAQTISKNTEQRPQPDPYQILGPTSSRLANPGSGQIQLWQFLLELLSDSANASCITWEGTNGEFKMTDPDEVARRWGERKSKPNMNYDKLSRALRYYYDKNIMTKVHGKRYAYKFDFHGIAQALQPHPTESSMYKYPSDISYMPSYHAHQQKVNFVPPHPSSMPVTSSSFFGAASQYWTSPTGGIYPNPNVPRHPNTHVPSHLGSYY
# Outline: (§1)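 GST fusions of human transcription factors were expressed in yeast and captured with glutathione beads. Once given DNA barcodes and pooled alongside a tag-only sample, they were incubated for 30 min at room temperature with 200 nmole of a random double-stranded 16-mer DNA library in Tris/NaCl/DTT/glycerol buffer, then washed, crosslinked (0.1% formaldehyde), proximity-ligated, PCR-amplified and sequenced on an Illumina NextSeq500. The binding signal of each hexamer is its read frequency for a factor divided by its frequency for the tag-only sample.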
# [2] = target: T2, ELK1 (Homo sapiens, UniProt P19419 1-428); conditions: protein: recombinant; tags: N-terminal GST; dsDNA, one strand shown
# T2 sequence: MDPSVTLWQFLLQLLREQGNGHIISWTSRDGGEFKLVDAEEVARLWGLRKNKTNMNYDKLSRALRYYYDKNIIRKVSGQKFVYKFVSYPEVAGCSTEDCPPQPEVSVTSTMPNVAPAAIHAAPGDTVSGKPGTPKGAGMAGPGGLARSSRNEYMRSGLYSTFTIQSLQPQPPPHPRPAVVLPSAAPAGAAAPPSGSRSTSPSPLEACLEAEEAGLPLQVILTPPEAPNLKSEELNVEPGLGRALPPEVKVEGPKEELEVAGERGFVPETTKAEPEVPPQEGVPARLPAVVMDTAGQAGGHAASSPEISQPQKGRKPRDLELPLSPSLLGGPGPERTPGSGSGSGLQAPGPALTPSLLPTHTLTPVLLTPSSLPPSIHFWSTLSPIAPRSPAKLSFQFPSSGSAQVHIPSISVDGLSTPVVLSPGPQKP
# Outline: as §1
# [3] = target: T3, GABPA (Homo sapiens, UniProt Q06546 1-454); conditions: protein: recombinant; tags: N-terminal GST; dsDNA, one strand shown
# T3 sequence: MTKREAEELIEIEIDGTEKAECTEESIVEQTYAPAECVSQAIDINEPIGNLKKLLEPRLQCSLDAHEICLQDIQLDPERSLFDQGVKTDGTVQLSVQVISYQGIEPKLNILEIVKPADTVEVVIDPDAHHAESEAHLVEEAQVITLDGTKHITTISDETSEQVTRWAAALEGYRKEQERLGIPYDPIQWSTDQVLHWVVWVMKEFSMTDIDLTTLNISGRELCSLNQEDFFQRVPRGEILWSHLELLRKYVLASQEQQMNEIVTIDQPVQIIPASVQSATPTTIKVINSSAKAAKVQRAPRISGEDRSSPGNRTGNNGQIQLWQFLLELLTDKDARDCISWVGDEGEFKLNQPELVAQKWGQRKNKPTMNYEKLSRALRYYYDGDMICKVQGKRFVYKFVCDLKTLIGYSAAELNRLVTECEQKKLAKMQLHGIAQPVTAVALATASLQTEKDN
# Outline: as §1
# [4] = target: T4, ERG (Homo sapiens, UniProt P11308 1-479); conditions: protein: recombinant; tags: N-terminal GST; dsDNA, one strand shown
# T4 sequence: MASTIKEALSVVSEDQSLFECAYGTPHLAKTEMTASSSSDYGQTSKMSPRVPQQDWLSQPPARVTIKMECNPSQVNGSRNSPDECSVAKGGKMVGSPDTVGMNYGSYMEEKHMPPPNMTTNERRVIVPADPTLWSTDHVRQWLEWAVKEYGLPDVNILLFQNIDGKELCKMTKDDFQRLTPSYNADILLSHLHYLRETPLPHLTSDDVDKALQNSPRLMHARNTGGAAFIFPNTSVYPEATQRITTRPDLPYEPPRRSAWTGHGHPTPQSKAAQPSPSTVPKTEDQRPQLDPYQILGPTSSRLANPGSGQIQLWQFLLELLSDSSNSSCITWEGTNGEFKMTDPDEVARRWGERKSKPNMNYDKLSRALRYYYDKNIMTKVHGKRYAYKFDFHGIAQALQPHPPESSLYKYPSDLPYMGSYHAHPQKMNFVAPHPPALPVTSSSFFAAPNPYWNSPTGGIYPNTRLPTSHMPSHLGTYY
# Outline: as §1
# [5] = target: ELF1 (Homo sapiens, UniProt P32519 1-619); conditions: protein: recombinant; tags: N-terminal GST; dsDNA, one strand shown
# Sequence of ELF1 (P32519 whole entry): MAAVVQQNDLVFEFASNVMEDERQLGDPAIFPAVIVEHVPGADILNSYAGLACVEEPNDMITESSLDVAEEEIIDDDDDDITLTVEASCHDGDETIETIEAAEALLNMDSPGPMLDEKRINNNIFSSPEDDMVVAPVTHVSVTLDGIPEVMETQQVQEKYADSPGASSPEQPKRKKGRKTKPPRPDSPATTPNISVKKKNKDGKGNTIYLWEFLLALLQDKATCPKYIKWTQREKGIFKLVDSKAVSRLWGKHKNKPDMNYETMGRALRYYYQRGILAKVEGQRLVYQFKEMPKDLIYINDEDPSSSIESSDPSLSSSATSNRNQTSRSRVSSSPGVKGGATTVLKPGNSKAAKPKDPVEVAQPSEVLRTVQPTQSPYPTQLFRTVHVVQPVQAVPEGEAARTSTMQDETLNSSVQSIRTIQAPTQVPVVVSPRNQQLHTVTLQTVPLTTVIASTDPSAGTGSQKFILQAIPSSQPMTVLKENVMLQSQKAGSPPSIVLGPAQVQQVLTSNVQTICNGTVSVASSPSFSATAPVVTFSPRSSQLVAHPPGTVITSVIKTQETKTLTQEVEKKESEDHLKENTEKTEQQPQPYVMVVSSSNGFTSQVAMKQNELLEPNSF
# Outline: as §1
# [6] = target: T5, EHF (Homo sapiens, UniProt Q9NZC4 1-300); conditions: protein: recombinant; tags: N-terminal GST; dsDNA, one strand shown
# T5 sequence: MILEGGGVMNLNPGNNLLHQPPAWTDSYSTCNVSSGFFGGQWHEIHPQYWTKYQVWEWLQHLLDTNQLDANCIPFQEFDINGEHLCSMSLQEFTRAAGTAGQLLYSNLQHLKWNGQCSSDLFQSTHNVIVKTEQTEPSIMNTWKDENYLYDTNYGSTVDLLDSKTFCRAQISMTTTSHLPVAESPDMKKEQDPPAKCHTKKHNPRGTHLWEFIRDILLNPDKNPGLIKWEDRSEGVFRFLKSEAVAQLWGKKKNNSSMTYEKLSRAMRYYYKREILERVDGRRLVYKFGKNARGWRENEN
# Outline: as §1
# [7] = target: SPI1 (Homo sapiens, UniProt P17947 1-270); conditions: protein: recombinant; tags: N-terminal GST; dsDNA, one strand shown
# Outline: as §1
# [8] = target: SPIB (Homo sapiens, UniProt Q01892 1-262); conditions: protein: recombinant; tags: N-terminal GST; dsDNA, one strand shown
# Sequence of SPIB (Q01892 whole entry): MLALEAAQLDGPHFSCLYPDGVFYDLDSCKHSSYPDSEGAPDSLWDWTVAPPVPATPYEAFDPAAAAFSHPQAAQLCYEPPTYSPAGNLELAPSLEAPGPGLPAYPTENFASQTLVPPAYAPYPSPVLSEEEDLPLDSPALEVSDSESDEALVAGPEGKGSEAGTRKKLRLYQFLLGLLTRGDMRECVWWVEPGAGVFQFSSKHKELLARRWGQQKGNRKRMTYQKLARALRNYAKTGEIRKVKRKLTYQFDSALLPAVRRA
# Outline: as §1
# [9] = target: T6, ELK3 (Homo sapiens, UniProt P41970 1-407); conditions: protein: recombinant; tags: N-terminal GST; dsDNA, one strand shown
# T6 sequence: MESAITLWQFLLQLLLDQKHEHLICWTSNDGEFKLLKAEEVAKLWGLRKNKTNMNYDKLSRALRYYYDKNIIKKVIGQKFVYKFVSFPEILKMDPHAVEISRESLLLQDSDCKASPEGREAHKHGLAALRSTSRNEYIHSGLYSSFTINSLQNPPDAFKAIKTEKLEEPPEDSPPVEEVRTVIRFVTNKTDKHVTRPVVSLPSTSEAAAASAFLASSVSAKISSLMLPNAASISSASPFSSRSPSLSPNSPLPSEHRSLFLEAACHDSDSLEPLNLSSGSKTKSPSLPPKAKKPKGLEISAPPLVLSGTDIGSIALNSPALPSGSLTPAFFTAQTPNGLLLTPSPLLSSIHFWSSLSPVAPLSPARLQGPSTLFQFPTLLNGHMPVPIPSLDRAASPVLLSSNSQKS
# Outline: as §1
# [10] = target: T7, FEV (Homo sapiens, UniProt Q99581 1-238); conditions: protein: recombinant; tags: N-terminal GST; dsDNA, one strand shown
# T7 sequence: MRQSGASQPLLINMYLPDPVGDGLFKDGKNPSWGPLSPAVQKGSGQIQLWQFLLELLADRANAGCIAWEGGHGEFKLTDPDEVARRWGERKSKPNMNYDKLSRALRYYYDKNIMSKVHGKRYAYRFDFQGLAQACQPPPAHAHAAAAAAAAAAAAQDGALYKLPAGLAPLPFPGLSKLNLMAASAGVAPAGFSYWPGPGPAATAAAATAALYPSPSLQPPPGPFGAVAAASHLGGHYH
# Outline: as §1
# [11] = target: ETV5 (Homo sapiens, UniProt P41161 1-510); conditions: protein: recombinant; tags: N-terminal GST; dsDNA, one strand shown
# Sequence of ETV5 (P41161 whole entry): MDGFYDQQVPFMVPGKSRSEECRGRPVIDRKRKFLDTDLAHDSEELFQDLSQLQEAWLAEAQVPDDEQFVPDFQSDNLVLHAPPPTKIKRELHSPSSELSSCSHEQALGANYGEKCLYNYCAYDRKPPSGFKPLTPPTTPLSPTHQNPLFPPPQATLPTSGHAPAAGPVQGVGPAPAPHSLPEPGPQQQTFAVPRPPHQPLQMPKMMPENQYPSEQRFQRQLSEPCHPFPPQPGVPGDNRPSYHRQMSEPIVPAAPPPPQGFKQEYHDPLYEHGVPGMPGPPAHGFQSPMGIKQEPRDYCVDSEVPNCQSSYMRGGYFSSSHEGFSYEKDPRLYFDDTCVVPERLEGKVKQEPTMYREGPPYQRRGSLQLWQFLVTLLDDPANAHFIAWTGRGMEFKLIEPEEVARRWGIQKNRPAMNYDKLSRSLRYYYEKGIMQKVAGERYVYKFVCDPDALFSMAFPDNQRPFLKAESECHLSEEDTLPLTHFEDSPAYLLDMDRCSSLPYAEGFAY
# Outline: as §1
# [12] = target: HSF1 (Homo sapiens, UniProt Q00613 1-529); conditions: protein: recombinant; tags: N-terminal GST; chain copies: 3; dsDNA, one strand shown
# Sequence of HSF1 (Q00613 whole entry): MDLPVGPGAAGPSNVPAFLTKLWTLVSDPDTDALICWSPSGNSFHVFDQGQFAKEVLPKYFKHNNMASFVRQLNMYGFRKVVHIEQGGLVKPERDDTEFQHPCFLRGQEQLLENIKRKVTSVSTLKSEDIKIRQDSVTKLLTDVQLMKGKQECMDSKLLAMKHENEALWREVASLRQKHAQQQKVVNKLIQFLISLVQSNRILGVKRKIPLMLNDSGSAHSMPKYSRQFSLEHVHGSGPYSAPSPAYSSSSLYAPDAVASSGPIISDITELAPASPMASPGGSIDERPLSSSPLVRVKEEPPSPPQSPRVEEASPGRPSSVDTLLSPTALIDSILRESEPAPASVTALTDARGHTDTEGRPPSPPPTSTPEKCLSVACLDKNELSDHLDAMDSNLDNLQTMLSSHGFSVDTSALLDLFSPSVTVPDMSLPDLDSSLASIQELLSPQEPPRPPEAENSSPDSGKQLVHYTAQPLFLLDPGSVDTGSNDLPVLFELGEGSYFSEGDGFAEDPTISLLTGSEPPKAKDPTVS
# Outline: as §1
# [13] = target: T8, SPIC (Homo sapiens, UniProt Q8N5J4 1-248); conditions: protein: recombinant; tags: N-terminal GST; dsDNA, one strand shown
# T8 sequence: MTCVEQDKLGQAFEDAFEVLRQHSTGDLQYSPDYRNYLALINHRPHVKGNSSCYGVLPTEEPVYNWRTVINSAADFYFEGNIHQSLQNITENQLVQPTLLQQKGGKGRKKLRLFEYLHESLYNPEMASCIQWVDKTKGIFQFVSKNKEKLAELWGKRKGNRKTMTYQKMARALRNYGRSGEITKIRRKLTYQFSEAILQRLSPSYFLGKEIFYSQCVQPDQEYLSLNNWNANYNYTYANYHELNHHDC
# Outline: as §1
# [14] = target: ELF4 (Homo sapiens, UniProt Q99607 1-663); conditions: protein: recombinant; tags: N-terminal GST; dsDNA, one strand shown
# Sequence of ELF4 (Q99607 whole entry): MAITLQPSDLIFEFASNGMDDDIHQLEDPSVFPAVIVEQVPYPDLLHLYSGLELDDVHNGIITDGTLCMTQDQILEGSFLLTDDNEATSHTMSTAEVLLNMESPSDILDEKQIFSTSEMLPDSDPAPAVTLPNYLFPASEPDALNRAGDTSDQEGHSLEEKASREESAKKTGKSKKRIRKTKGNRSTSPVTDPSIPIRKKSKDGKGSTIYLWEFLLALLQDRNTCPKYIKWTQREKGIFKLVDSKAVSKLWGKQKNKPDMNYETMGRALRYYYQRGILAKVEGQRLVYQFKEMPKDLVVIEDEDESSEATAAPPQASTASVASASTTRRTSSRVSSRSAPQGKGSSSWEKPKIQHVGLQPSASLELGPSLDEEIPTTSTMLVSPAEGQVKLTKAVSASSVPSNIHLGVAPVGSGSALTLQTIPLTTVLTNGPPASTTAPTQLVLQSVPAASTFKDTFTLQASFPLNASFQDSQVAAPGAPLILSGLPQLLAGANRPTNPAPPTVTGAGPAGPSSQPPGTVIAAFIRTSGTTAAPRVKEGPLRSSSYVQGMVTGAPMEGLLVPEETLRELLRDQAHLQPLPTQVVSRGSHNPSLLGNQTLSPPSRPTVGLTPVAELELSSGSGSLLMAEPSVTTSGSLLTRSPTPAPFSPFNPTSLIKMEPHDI
# Outline: as §1
# [15] = target: T9, ELK4 (Homo sapiens, UniProt P28324-2 1-405); conditions: protein: recombinant; tags: N-terminal GST; dsDNA, one strand shown
# T9 sequence: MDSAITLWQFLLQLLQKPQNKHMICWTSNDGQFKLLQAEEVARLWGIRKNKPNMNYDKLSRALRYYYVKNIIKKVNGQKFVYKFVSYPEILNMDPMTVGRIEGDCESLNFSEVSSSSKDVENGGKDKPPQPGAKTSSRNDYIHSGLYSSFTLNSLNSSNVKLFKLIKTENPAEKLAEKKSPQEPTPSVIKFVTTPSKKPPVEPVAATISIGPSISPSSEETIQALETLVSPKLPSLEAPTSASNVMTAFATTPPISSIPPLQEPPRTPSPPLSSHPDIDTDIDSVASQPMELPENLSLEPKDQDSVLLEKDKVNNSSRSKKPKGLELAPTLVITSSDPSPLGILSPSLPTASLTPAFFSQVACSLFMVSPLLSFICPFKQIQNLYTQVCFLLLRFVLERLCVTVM
# Outline: as §1
# [16] = target: T10, ETV2 (Homo sapiens, UniProt O00321 1-342); conditions: protein: recombinant; tags: N-terminal GST; dsDNA, one strand shown
# T10 sequence: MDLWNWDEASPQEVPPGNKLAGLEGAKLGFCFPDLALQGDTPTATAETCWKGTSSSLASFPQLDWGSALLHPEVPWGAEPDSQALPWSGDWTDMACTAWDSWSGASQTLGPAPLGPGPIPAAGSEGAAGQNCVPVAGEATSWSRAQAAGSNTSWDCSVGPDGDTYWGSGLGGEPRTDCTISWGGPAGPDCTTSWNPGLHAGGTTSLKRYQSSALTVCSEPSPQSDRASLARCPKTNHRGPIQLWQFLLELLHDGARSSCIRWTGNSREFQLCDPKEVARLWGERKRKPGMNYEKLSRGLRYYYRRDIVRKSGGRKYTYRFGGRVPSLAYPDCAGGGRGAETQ
# Outline: as §1
# [17] = target: T11, ELF3 (Homo sapiens, UniProt P78545 1-371); conditions: protein: recombinant; tags: N-terminal GST; dsDNA, one strand shown
# T11 sequence: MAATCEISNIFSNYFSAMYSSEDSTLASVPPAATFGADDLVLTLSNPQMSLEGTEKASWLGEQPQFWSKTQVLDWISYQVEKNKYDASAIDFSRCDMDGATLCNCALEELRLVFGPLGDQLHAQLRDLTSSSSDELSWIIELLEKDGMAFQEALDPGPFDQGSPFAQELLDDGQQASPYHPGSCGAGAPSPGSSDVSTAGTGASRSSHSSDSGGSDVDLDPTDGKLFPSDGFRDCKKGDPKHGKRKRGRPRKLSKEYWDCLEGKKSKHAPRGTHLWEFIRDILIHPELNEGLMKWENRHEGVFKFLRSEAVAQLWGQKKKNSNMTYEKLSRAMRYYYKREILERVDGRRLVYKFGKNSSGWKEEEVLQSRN
# Outline: as §1
# [18] = target: CRX (Homo sapiens, UniProt O43186 1-299); conditions: protein: recombinant; tags: N-terminal GST; dsDNA, one strand shown
# Sequence of CRX (O43186 whole entry): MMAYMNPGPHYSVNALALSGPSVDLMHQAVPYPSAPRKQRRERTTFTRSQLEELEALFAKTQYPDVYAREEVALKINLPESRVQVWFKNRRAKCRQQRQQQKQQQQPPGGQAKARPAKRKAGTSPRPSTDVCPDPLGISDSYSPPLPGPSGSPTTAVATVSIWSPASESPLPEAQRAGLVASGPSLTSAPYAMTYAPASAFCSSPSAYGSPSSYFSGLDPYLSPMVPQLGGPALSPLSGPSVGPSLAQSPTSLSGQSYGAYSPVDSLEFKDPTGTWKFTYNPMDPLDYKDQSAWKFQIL
# Outline: as §1
# [19] = target: ETV1 (Homo sapiens, UniProt P50549 1-477); conditions: protein: recombinant; tags: N-terminal GST; dsDNA, one strand shown
# Sequence of ETV1 (P50549 whole entry): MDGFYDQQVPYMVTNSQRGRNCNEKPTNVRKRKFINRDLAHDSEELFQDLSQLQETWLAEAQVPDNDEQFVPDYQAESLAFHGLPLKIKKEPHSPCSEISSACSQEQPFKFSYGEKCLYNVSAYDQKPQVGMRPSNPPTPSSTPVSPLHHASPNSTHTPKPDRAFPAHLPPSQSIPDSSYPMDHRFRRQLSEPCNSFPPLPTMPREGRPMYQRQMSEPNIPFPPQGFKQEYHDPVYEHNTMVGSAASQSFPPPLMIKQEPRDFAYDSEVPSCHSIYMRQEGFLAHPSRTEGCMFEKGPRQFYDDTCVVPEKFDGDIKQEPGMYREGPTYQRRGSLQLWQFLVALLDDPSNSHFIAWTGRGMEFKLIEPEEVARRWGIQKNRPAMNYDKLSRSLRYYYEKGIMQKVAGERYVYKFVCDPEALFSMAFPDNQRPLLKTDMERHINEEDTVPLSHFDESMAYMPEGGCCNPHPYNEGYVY
# Outline: as §1
sequence,measurement,setting,value
TACCTT,binding signal,[1],"1.36 fold enrichment (6-mer frequency, TF over GST control)"
same,binding signal,[2],"1.33 fold enrichment (6-mer frequency, TF over GST control)"
same,binding signal,[3],"1.36 fold enrichment (6-mer frequency, TF over GST control)"
same,binding signal,[4],"1.42 fold enrichment (6-mer frequency, TF over GST control)"
same,binding signal,[5],"1.3 fold enrichment (6-mer frequency, TF over GST control)"
same,binding signal,[6],"1.47 fold enrichment (6-mer frequency, TF over GST control)"
same,binding signal,[7],"1.33 fold enrichment (6-mer frequency, TF over GST control)"
same,binding signal,[8],"1.42 fold enrichment (6-mer frequency, TF over GST control)"
same,binding signal,[9],"1.23 fold enrichment (6-mer frequency, TF over GST control)"
same,binding signal,[10],"1.34 fold enrichment (6-mer frequency, TF over GST control)"
same,binding signal,[11],"1.4 fold enrichment (6-mer frequency, TF over GST control)"
same,binding signal,[12],"1.3 fold enrichment (6-mer frequency, TF over GST control)"
same,binding signal,[13],"1.3 fold enrichment (6-mer frequency, TF over GST control)"
same,binding signal,[14],"1.38 fold enrichment (6-mer frequency, TF over GST control)"
same,binding signal,[15],"1.46 fold enrichment (6-mer frequency, TF over GST control)"
same,binding signal,[16],"1.6 fold enrichment (6-mer frequency, TF over GST control)"
same,binding signal,[17],"1.31 fold enrichment (6-mer frequency, TF over GST control)"
same,binding signal,[18],"1.55 fold enrichment (6-mer frequency, TF over GST control)"
same,binding signal,[19],"1.5 fold enrichment (6-mer frequency, TF over GST control)"
